Screens deposited in PubChem BioAssay by National Center for Advancing Translational Sciences (NCATS).
SW480 rerep: inducers of DNA re-replication in SW480 colon cancer cells; SW480 DNA re-replication, Hoechst DNA content imaging, 48 h; 340,000 tested, 1.8% active; AID 624297; Potency, µM (doses to about 46.1 µM), for inactives: top-dose re-replication activation, usual class: activators; note: potency is the fitted concentration of half-maximal effect; % of control where 0% means no effect; nearly all actives have a fitted effect of over 55% in size
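Per well, 250 cells were exposed to pinned compound for 48 hr. Nuclear DNA was visualised with Hoechst (40 min, 37 C) and total object intensity recorded by fluorescence scanning.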
Vif-APOBEC3F blk: blocks the Vif interaction with APOBEC3F; HeLa A3F-eYFP + Vif (tagged APOBEC3F with the HIV-1 protein that degrades it), YFP fluorescence increase; Potency, µM (top dose mostly 46.1 µM), for the others: at the highest dose activity, negative = active; 390,000 tested, 0.2% active; note: potency is the fitted concentration of half-maximal effect; % of control where 0% means no effect; nearly all actives have a fitted effect of over 65% in size
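HeLa cells stably expressing A3F-eYFP plus Vif, plated and incubated overnight at 37 deg C, then exposed to compounds overnight at 37 deg C. Blocked degradation read as raised yellow fluorescence (Ex 488/Em 500-530).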
Vif-A3G inh: blocks the Vif interaction with human APOBEC3G. Q9HC16. HeLa A3G-eYFP + Vif (tagged APOBEC3G with the HIV-1 protein that degrades it), YFP fluorescence, overnight. Potency, µM (top dose mostly 46.1 µM), for inactives: top-dose activity, negative = active, usual class: inhibitors. 410,000 tested, 0.076% active. AID 602310; note: potency is the fitted concentration of half-maximal effect; % is set by controls: 0 for no effect and ±100 for the full control effect; nearly all actives have a fitted effect of over 60% in size
Target sequence (Q9HC16 whole entry, looked up): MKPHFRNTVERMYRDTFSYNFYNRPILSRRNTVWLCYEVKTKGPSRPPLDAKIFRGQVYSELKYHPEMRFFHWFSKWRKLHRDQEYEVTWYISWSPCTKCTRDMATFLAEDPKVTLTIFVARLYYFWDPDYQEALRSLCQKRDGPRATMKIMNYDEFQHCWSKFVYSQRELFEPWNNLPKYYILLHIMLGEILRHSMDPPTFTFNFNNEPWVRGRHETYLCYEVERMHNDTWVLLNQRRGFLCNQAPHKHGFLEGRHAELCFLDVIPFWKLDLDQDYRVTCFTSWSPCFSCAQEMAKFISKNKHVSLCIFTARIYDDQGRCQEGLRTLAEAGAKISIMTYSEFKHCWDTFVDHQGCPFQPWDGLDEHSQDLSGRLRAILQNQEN
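HeLa cells stably expressing Vif and C-terminally eYFP-tagged A3G, seeded overnight at 37 deg C, then exposed to compound by pintool overnight at 37 deg C. Rise in yellow fluorescence (Ex 488/Em 500-530, Acumen) marks blocked Vif-driven A3G degradation.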
IL1B secr inh: inflammasome signaling inhibition, IL-1 beta readout; THP-1 LPS/ATP IL-1B secretion, AlphaLISA, 16 h; active compounds read low; activity change, % at 57.5 µM; 360,000 tested, 4.7% active; AID 743279; in the data active = activity change below about -50%; inconclusive = mostly about -30% to -49%; note: % is set by controls: 0 for no effect and ±100 for the full control effect
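Secreted IL-1B measured by AlphaLISA bead assay after 16 h compound exposure of THP-1 cells; compounds (final up to 57.5 uM) added 1 h before LPS (250 ng/mL) and ATP (1.25 mM) stimulation; lower signal means less secretion.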
MCF10A rereplic: inducers of DNA re-replication in MCF 10A breast cells; AID 624296; MCF 10A DNA re-replication, Hoechst nuclear intensity, 48 h; Potency, µM (doses to about 46.1 µM), for inactives: at the top dose activity, positive = re-replication, usual class: activators; 350,000 tested, 2.9% active; note: potency is the fitted concentration of half-maximal effect; % of control where 0% means no effect; nearly all actives have a fitted effect of over 50% in size
Giardia killer: kills Giardia lamblia | Giardia lamblia trophozoite viability | AID 540267 | 340,000 tested, 0.15% active | activity change, % at 7.66 µM, hits read low; in the data active = activity change below about -80%; inconclusive = between about -30% and that limit;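 note: parasites exposed to compound for two days anaerobically before the ATP read; % is set by controls: 0 for no effect and ±100 for the full control effect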
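ATP-content bioluminescence gauges trophozoite survival. Cells (100/well) receive compound and incubate anaerobically for 48 hrs at 37 deg C; detection reagent follows for 15-30 min at room temperature.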
Active calls of the source: *; ? = inconclusive; · = not tested or not shown; [ ] = remark or other dose. Only some compounds are listed: those with a hit (about 6.9% of all), similar ones and a draw of the others. Unless noted, calls come from the whole dose curve; as a rule, active = well fitted curve in the direction sought with a large enough effect; inconclusive = small, poorly fitted or top-dose-only effect, or another doubt; inactive = no such curve, though single readings can be large; an effect the other way counts as inactive or inconclusive.

SMILES | SW480 rerep | Vif-APOBEC3F blk | Vif-A3G inh | IL1B secr inh | MCF10A rereplic | Giardia killer
CCc1ccccc1NC(=O)Cn1nnc(C(=O)NCc2ccco2)c1N | · | -9% | ? | · | · | ·
CCN(CC)S(=O)(=O)c1ccc(-c2csc(C)n2)cc1 | -25% | -2% | 3% | 5 | ? | -2
Cc1ccnn1CCSCC(=O)O | 0% | -1% | 1% | -9 | 21µM* | 6
Cc1cc(=O)n2c(C(=O)Nc3ccc(Br)cc3)c(C(=O)Nc3ccccc3)sc2n1 | · | -8% | 2% | · | · | ·
CCOc1ccc(NC(=O)c2c(OC)cccc2OC)cc1 | -5% | 3% | -2% | 42 | 0.65µM* | 16
COc1ccc(S(=O)(=O)Nc2cccc(-c3ccc4nncn4n3)c2)cc1F | 5.2µM* | -4% | ? | 73 | 5.8µM* | 12
O=C(C=Cc1cccc(O)c1)c1ccccc1O | ? | -6% | -23% | -93* | ? | -26
Cc1cc2[nH]c(=O)c(=O)[nH]c2cc1S(=O)(=O)N1CCN(c2cccc(C(F)(F)F)c2)CC1 | -11% | -3% | -7% | 10 | 16µM* | ?
Cc1ccc(NC(=Nc2ccc(Br)cc2)N2CCOCC2)cc1C | 25% | -4% | 4% | -66* | 8% | 11
Nc1cccc2c1C(=O)N(C(=O)/C=C/c1cccc(F)c1)C2=O | 18µM* | 6% | ? | -70* | ? | -6
COc1ccccc1-c1cc(C(=O)Nc2cccnc2Cl)no1 | 8% | 0% | -1% | -17 | -10% | 4
COc1cc(OC)c(C(=O)/C=C/c2ccccc2)c(O)c1O | ? | -5% | ? | -100* | ? | -2
Cc1cccc(N2CCN(C(=O)c3cc(S(=O)(=O)N(C)C)ccc3N3CCCC3)CC2)c1C | 0% | -3% | -3% | -58* | 8% | -3
C=CCn1c(SCC#N)nc2ccc(Cl)cc2c1=O | · | · | 0% | · | · | -3
COc1ccc(-c2ccc3c(c2)S(=O)(=O)c2cccc(C(=O)NCc4ccccc4Cl)c2C3=O)cc1OC | 2% | 6% | -3% | 11 | 4% | 13
CCOC(=O)[C@H]1[C@H]2COc3ccc(OC)cc3[C@@H]2N2C(=O)c3cc(OC)ccc3NC(=O)[C@@]12C | 6.5µM* | 4% | -1% | -18 | -5% | -18
O=C(O)c1cccc(-n2sc3ccccc3c2=O)c1 | ? | -17% | -3% | -107* | ? | 3
CCOc1ccccc1NC(=O)Nc1nnc(N2CCCC(C)C2)s1 (centres undefined) | · | 0% | -5% | · | · | ·
CC(=O)Nc1nonc1-c1nnc(SCc2ccccc2F)n1C | · | 0% | -4% | · | · | ·
CCCCCCc1cc2cc(S(=O)(=O)c3ccc(F)cc3)c(=O)oc2cc1O | 4.6µM* | 3% | -6% | -1 | 2.3µM* | -16
COc1ccc(CCN2C(=O)c3[nH]nc(-c4ccccc4O)c3C2c2ccccc2)cc1 (centres undefined) | · | -14% | ? | · | · | ·
Cc1nc2ccccc2c(=O)n1/N=C/c1cc(Br)ccc1O | 21µM* | ? | -1% | 229 | 3% | -20
CCOc1ccc(C(C(=O)NC2CCCC2)N(Cc2ccccc2)C(=O)c2nsc(Cl)c2Cl)cc1 (centres undefined) | ? | 1% | -2% | ? | 13% | 1
CCOc1ccc2c(c1)C(=O)C(=O)N2CC1COc2ccccc2O1 (centres undefined) | 8.2µM* | -23% | -2% | -3 | ? | -20
CCN(CC)c1ccc(NC(=O)C2COc3ccc(OC)cc3C2)c(C)c1 (centres undefined) | · | -21% | ? | · | · | ·
SMILES | SW480 rerep | Vif-APOBEC3F blk | Vif-A3G inh | IL1B secr inh | MCF10A rereplic | Giardia killer
CS(=O)(=O)Nc1cccc(C(=O)CC2(O)C(=O)Nc3ccc(Br)cc32)c1 (centres undefined) | ? | 3% | -10% | 39 | 8.2µM* | -19
CN(C)CCCN(C(=O)COc1ccccc1)c1nc2ccc(F)cc2s1 | -3% | 1% | 6% | -8 | 0% | 14
Cc1ccc(S(=O)(=O)/N=C2\C=C(Nc3ccc(O)cc3)C(=O)c3ccccc32)cc1 | 6.3µM* | 7% | -1% | -97* | 3.3µM* | 1
CC1=NN(c2nc3ccccc3[nH]2)C(=O)C1Cc1ccccc1 (centres undefined) | 2.9µM* | ? | ? | 62 | ? | -23
Cc1ccc(CNC(=O)c2cn(C)c3ccc(S(=O)(=O)N4CCC(C)CC4)cc3c2=O)cc1 | · | 4% | 3% | · | · | ·
COc1ccc(OC)c(Nc2c3ccccc3nc3ccccc23)c1 | 21µM* | -21% | -4% | -84* | 21µM* | 4
Cc1nc2ccc(NC(=O)c3ccc(S(=O)(=O)N(C)c4ccccc4)cc3)cc2s1 | 10% | -20% | -21% | -62* | ? | -2
Cc1ccc(COc2cccc3cc(-c4noc(-c5ccc(C)cc5)n4)c(=O)oc23)cc1 | · | 14% | 4% | · | · | ·
Cc1cc(C)cc(NC(=O)C(Sc2ncnc3ccccc23)c2ccccc2)c1 (centres undefined) | -1% | -16% | 1% | -58* | -2% | -21
C=CCc1c(C)nc(C)nc1N/N=C/c1ccccc1O | 12µM* | -23% | 0% | 12 | 19% | 1
COc1cccc(Cc2nc3ccccc3nc2SCC(=O)Nc2ccccc2F)c1 | · | -8% | -4% | · | · | ·
CC(=O)Nc1cccc(NC(=O)c2cc(-c3cccnc3)nc3ccc(Br)cc23)c1 | ? | -2% | -20% | -19 | 12µM* | -8
Cc1ccccc1OCC(O)CNC1CCC(NCC(O)COc2ccccc2C)CC1 (centres undefined) | 4.1µM* | 15% | -23% | -98* | ? | -9
COc1ccccc1NC(=O)Nc1nc(C(N)Cc2ccc(C(F)(F)F)cc2)cs1 (centres undefined) | · | · | 3% | 0 | · | ·
Cc1oc(-c2ccc(Cl)cc2)nc1Cn1c(=O)cc(-c2ccccc2)c2c(C)nn(C)c21 | · | -3% | -2% | · | · | ·
Cc1cccc(N2CCC(N3CCN(C4CCCCC4)C(CCO)C3)CC2)c1C (centres undefined) | -7% | -3% | 0% | -14 | 16µM* | 7
Cc1ccc(S(=O)(=O)c2cc3c(=O)n4ccccc4nc3n(Cc3ccco3)c2=N)cc1C | ? | ? | 0% | -24 | ? | 3
Cc1ccc(CNC(=O)C2CC(c3cccc([N+](=O)[O-])c3)=NO2)cc1 (centres undefined) | ? | -1% | 1% | 20 | 2.1µM* | -19
O=C(NC(=S)Nc1cccc(Cl)c1N1CCCCC1)c1cccs1 | ? | 0% | -13% | 48 | 3.3µM* | 10
